# Whole data set: some 140,000 sequences, median “enrichment ratio after two sorts for PhoP signalling” near 0, cut for the highest 2% near 11. The full list was thinned out, with the highest values kept by preference.
# B1: PhoQ; a variant is named by its letters at X, in order, P23837 (parent)
# chain: MKKLLRLFFPLSLRVRFLLATAAVVLVLSLAYGMVALIGYSVSFDKTTFRLLRGESNLFYTLAKWENNKLHVELPENIDKQSPTMTLIYDENGQLLWAQRDVPWLMKMIQPDWLKSNGFHEIEADVNDTSLLLSGDHSIQQQLQEVREDDDDAEMTHSVAVNVYPATSRMPKLTIVVVDTIPVELKSSYMVWSWFIYVLSANLLLVIPLLWVAAWWSLRPIEALAKEVRELEEHNRELLNPATTRELTSLVRNLNRLLKSERERYDKYRTTLTDLTHSLKTPLXXLQXXLRSLRSEKMSVSDAEPVMLEQISRISQQIGYYLHRASMRGGTLLSRELHPVAPLLDNLTSALNKVYQRKGVNISLDISPEISFVGEQNDFVEVMGNVLDNACKYCLEFVEISARQTDEHLYIVVEDDGPGIPLSKREVIFDRGQRVDTLRPGQGVGLAVAREITEQYEGKIVAGESMLGGARMEVIFGRQHSAPKDE
# Variants of: B1
# Assay: enrichment ratio after two sorts for PhoP signalling (ratio (wild type AVST 3.29)); higher = more functional
# Conditions: with PhoP (E. coli)
row,Variant,enrichment ratio
1,PMCS,≤ 0.25
2,REDA,≤ 0.25
3,PAGC,≤ 0.25
4,YDLP,≤ 0.25
5,IRNP,≤ 0.25
6,DPYV,2.59
7,EAKL,≤ 0.25
8,YSMM,14.3
9,YERM,≤ 0.25
10,VTTS,≤ 0.25
11,YSWM,≤ 0.25
12,NRMM,≤ 0.25
13,VTTM,16.4
14,SLMM,5.51
15,YEGM,≤ 0.25
16,VTGM,≤ 0.25
17,YEMM,16.1
18,SCMM,14.4
19,KCMM,≤ 0.25
20,RADI,≤ 0.25
21,MQSS,≤ 0.25

row,Variant,enrichment ratio
1,NLSW,≤ 0.25
2,FRTV,≤ 0.25
3,NQTP,≤ 0.25
4,GFHH,≤ 0.25
5,SQRD,≤ 0.25
6,VHHE,≤ 0.25
7,TCMM,11.8
8,YEMV,2.64
9,VTMM,12.1
10,GTMM,5.34
11,YEMW,≤ 0.25
12,TYMM,2.16
13,VYMM,≤ 0.25
14,GQMM,11.4
15,VCMM,2.29
16,YEMS,14.7
17,GYMM,0.253
18,VTPM,≤ 0.25
19,ILAT,0.361
20,HVDN,≤ 0.25
21,TLEY,≤ 0.25

row,Variant,enrichment ratio
1,KMTV,≤ 0.25
2,FPHD,≤ 0.25
3,WHGQ,≤ 0.25
4,FFMM,≤ 0.25
5,NSMM,1.7
6,TSMM,21.5
7,SKMG,3.1
8,MDMM,≤ 0.25
9,SKMM,24.1
10,QTMM,≤ 0.25
11,QGMM,31.6
12,FCMM,8.52
13,KSMM,≤ 0.25
14,MCMM,11.9
15,QLQK,≤ 0.25
16,TKIP,≤ 0.25
17,ELAY,≤ 0.25
18,NETK,≤ 0.25
19,MVNN,≤ 0.25
20,RGIV,≤ 0.25
21,SFSE,≤ 0.25

row,Variant,enrichment ratio
1,ETYT,≤ 0.25
2,MTEV,≤ 0.25
3,VHMG,≤ 0.25
4,FGMM,18.1
5,LSWM,2.98
6,LWMM,≤ 0.25
7,LNMM,1.77
8,LSMM,12.4
9,NNMM,17.4
10,FGWM,≤ 0.25
11,NNRM,≤ 0.25
12,FGGM,≤ 0.25
13,DRPI,≤ 0.25
14,ETGL,≤ 0.25
15,YNMN,≤ 0.25
16,ICFY,≤ 0.25
17,DNHD,≤ 0.25
18,PFKT,≤ 0.25
19,QPNP,≤ 0.25
20,PFSV,≤ 0.25
21,NIRV,≤ 0.25

# Source: a collection of fitness landscapes (doi:10.1126/science.1257360)
